Screening data (PubChem)
Hits are enriched below; roughly 2.7% of the tested compounds scored in any of these assays.
ALOX12 inh: ALOX12 (human) lipoxygenase inhibition. P18054. purified 12hLO, xylenol orange hydroperoxide absorbance. Potency, µM (series often up to 108 µM), for the others: top-dose activity change, negative = inhibition, usual class: inhibitors. 580,000 tested, 1.1% active. AID 1671190; also: potency is read from the fitted curve at half-maximal effect; % is scaled to controls: 0 for no effect and ±100 for the full control effect
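Hydroperoxide product was detected by ferrous iron/xylenol orange as the 573 to 405 nm absorbance ratio. Arachidonic acid at 40 uM (final) was turned over for 30 min at room temperature by 150 nM human 12hLO, pH 7.0 Hepes buffer, after 15 min compound preincubation.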
ERG-DNA inh: ERG Ets/DNA interaction inhibition; 370,000 tested, 0.028% active; fluorescence polarization, His-ERG Ets domain / labelled DNA; Potency, µM (titrated, usually from 76.9 µM), inactives show at the highest dose FP activity, negative = inhibition, hits mostly inhibitors; P11308; AID 624246; active = well fitted inhibition curve with a large enough effect in the polarisation, with a control signal flat; inconclusive = small, poorly fitted or top-dose-only effect, or effect the other way, or a change in a side signal; inactive = no such curve, though single readings can be large or run the other way; the % refers to the polarisation;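 also: polarization taken with two DNA probes labelled with fluorescein and Texas red; potency is read from the fitted curve at half-maximal effect; % of control where 0% means no effect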
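His-tagged ERG Ets domain (1 uM in the protein solution; 300mM KCl, 50mM Tris-HCl, 1mM EDTA, 1mM DTT, pH 7.5) received compound, then a probe mix of 5 nM fluorescein-DNA and 100nM Texas-615-DNA. Fluorescence polarization was read for both dyes.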
Nrf2 activator: activates Nrf2 signaling; AREc32 ARE-luciferase reporter (MCF7-derived line), luminescence, 24 h; Potency, µM (doses to about 46.1 µM), without a hit: at the highest dose activation, actives largely listed as activators; 410,000 tested, 0.31% active; AID 624171; also: potency is read from the fitted curve at half-maximal effect; % of control where 0% means no effect; nearly all actives have a fitted effect of over 65% in size
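AREc32 cells carrying an ARE-driven firefly luciferase reporter were seeded at 1000 cells/well in OPTI-MEM with 5% FBS, then exposed to compound for 24 hr at 37 deg C. Luminescence was read with Steady-Glo after 30 min at RT.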
Nrf2 block: Nrf2 pathway inhibition. A549 ARE-Fluc reporter, luciferase luminescence, 18-24 h. Potency, µM (series often up to 46 µM), inactives show at the top dose activity change, negative = inhibition, actives largely listed as inhibitors. 360,000 tested, 2.1% active. AID 504444; also: potency is read from the fitted curve at half-maximal effect; % is scaled to controls: 0 for no effect and ±100 for the full control effect; nearly all actives have a fitted effect of over 60% in size
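Cells were seeded and rested 2 h, then exposed to compounds for 18-24 h. CellTiter-Fluor was read first as a viability measure. BugLite was added 15 min before the final luminescent read of ARE-luciferase activity in A549 cells.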
A549 tox-1: counter-screen for Nrf2 inhibitors: cytotoxicity in A549 cells. 390,000 tested, 0.16% active. Potency, µM (series often up to 46 µM), inactives show at the highest dose activity change, negative = cytotoxicity, hits mostly inhibitors. A549 ARE-Fluc cells, CellTiter-Fluor viability, 18-24 h; also: potency is read from the fitted curve at half-maximal effect; % is scaled to controls: 0 for no effect and ±100 for the full control effect
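Cytotoxicity counterscreen: CellTiter-Fluor fluorescence was measured in A549 ARE_Fluc cells after 18-24 h of compound exposure in a concentration series. The subsequent BugLite luminescent read reports ARE-luciferase activity.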
LDHA inh: LDHA (human) enzyme inhibition; P00338; purified LDHA, NADH/diaphorase-resazurin fluorescence; active compounds read low; activity change, % (values are at about 110 or 230 µM); 480,000 tested, 0.15% active; in the data active = activity change below about -30%; inconclusive = mostly about -25% to -30%;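 also: plate controls were DMSO wells for no effect and wells without enzyme for full effect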
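LDH5 2 nM; NADH 0.06 mM, pyruvate 0.2 mM; 200 mM Tris pH 7.4, EDTA, Tween-20; 5 min RT. Detection: diaphorase 0.133 mg/mL + resazurin 37 µM, fluorescence ex540/em590 at 0 and 20 min; normalized to enzyme-free and DMSO wells.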
FLuc counter 3: blocks purified firefly luciferase in Nrf2 counterscreen; shares compounds with Nrf2 block; purified firefly luciferase, luminescence inhibition; Potency, µM (highest dose often 57.5 µM), for the others: at the highest dose activity change, negative = inhibition, usual class: inhibitors; 1,400 tested, 4% active; AID 720522; also: potency is read from the fitted curve at half-maximal effect; % is scaled to controls: 0 for no effect and ±100 for the full control effect; nearly all actives have a fitted effect of over 65% in size
Target sequence (P08659 whole entry, looked up): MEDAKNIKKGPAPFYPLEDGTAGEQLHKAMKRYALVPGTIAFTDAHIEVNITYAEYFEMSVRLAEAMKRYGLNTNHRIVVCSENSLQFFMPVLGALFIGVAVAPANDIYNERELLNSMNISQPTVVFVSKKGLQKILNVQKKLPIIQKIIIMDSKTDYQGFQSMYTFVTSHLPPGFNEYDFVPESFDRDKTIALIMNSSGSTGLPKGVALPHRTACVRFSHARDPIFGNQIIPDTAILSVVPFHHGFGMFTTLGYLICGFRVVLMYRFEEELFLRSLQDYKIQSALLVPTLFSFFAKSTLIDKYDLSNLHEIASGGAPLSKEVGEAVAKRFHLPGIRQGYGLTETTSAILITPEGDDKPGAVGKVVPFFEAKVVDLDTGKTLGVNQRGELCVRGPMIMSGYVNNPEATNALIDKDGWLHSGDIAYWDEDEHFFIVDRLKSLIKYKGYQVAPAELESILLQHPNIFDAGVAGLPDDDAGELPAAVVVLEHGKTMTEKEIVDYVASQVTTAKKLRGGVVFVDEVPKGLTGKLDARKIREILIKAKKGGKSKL
A549 tox-2: counter-screen for Nrf2 inhibitors: cytotoxicity in A549 ARE cells. shares compounds with Nrf2 block. A549 ARE-Fluc cells, cytotoxicity counterscreen. Potency, µM (titrated, usually from 46.1 µM), inactives show top-dose activity change, negative = cytotoxicity, actives largely listed as inhibitors. 1,400 tested, 2% active. AID 720523;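 also: potency is read from the fitted curve at half-maximal effect; cells exposed to compounds for 18 to 24 hours; % is scaled to controls: 0 for no effect and ±100 for the full control effect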
Nrf2 ARE inh: confirmation of Nrf2 inhibitors in A549 ARE reporter cells; AID 720524; Potency, µM (titrated, usually from 46.1 µM), for inactives: at the top dose activity change, negative = inhibition, usual class: inhibitors; 1,400 tested, 74% active; shares compounds with Nrf2 block; A549 ARE-firefly luciferase reporter, luminescence; also: potency is read from the fitted curve at half-maximal effect; % is scaled to controls: 0 for no effect and ±100 for the full control effect; nearly all actives have a fitted effect of over 65% in size
* marks the source's active call; other numbers are inactive results; ? = inconclusive; . = no result given; ! = repeats disagree; [ ] = remark or other dose. Unless noted, calls follow the shape of the dose curve; as a rule, active = well fitted curve in the direction sought with a large enough effect; inconclusive = small, poorly fitted or top-dose-only effect, or another doubt; inactive = no such curve, though single readings can be large; an effect the other way counts as inactive or inconclusive.

SMILES | ALOX12 inh | ERG-DNA inh | Nrf2 activator | Nrf2 block | A549 tox-1 | LDHA inh | FLuc counter 3 | A549 tox-2 | Nrf2 ARE inh
COc1cc(OC)cc(C(=O)NNC(=O)c2ccccn2)c1 | 1% | 25% | ? | 8.2µM* | ? | 11 | -10% | -25% | 7.3µM*
CCCCC(=O)O[C@]1(C(=O)CO)CC[C@H]2[C@@H]3CCC4=CC(=O)CC[C@]4(C)[C@H]3[C@@H](O)C[C@@]21C | -16% | 11% | 0% | 0.016µM* | -8% | -4 | -1% | -14% | 0.013µM*
COCC1CCN(C(=O)c2cc(COc3ccc4ncccc4c3)on2)CC1 | 3% | -21% | -1% | 3.7µM* | -27% | -5 | -12% | -5% | 7.3µM*
Clc1ccc(N2CCN(c3ncnc4c3nc3n4CCCC3)CC2)cc1 | -12% | 1% | 0% | 4.6µM* | -4% | -14 | 4% | -2% | 1.5µM*
O=C1c2ccc(Oc3ccc([N+](=O)[O-])cc3)cc2C(=O)N1CCCO | 0% | -7% | 0%[9.22 µM] | 4.1µM* | 4% | -8 | 0% | -5% | ?
CCN1/C(=C/c2cc[n+](C)cc2)C=Cc2cc(C)ccc21 | ? | -5% | 0% | 3.7µM* | ? | 27 | -18% | 10µM* | 1.3µM*
Cc1cccc(Cn2c(N3CCN(c4ccccn4)CC3)nc3c2c(=O)n(C)c(=O)n3C)c1 | ? | . | . | . | . | 5 | . | . | .
COc1ccc(Br)cc1S(=O)(=O)NNC(=O)c1c(C)nc2ccccn12 | -24% | -4% | 1% | -18% | -10% | 4 | . | . | .
O=C(Nc1ccccc1F)Nc1ccccc1N1CCCCC1 | 172% | -5% | 5% | 5.8µM* | ? | 2 | -13% | -2% | ?
Cc1cc(C)c(S(=O)(=O)Nc2cccc3cccnc23)c(C)c1 | 25% | . | . | 2.9µM* | -16% | 13 | 0% | -23% | 16µM*
Cc1nc2ccccc2n1-c1nc(-c2ccco2)cc(C(F)(F)F)n1 | -11% | -2% | 8% | 4.6µM* | ? | -2 | -12% | ? | 5.8µM*
COc1cccc(CNCC(c2ccccc2)c2c[nH]c3ccccc23)c1 (configuration not stated) | ? | . | . | . | . | 5 | . | . | .
Cc1cc(C)c(NS(=O)(=O)c2cc(-c3onc(C)c3C)ccc2C)c(C)c1 | -29% | 0% | -1% | ? | 9% | -5 | . | . | .
Cc1nc2cc(F)ccc2cc1C(=O)N(Cc1cccnc1)C(C)C | 9% | . | . | . | . | -5 | . | . | .
COc1ccc(-c2noc(CCC(=O)N3CCc4sccc4C3c3cccs3)n2)cc1OC (configuration not stated) | ? | . | . | . | . | 9 | . | . | .
CCCCN(CCCC)Cc1ccc(C(=O)NNC(=O)Nc2ccccc2)o1 | 15% | -17% | -1% | 7% | 9% | -8 | . | . | .
COc1ccc(NC(=O)CSc2cn(CCNC(=O)c3ccc(OC)cc3)c3ccccc23)cc1 | -1% | -7% | 4% | -27% | -13% | 2 | . | . | .
CC1CCc2c(sc(NC(=O)/C=C/c3cccs3)c2C(=O)O)C1 (configuration not stated) | ? | 3% | 15% | 6.5µM* | -24% | -1 | ? | ? | 7.3µM*
O=C(Nc1ccccc1)c1ccc(Nc2c([N+](=O)[O-])cc([N+](=O)[O-])c3ccccc23)cc1 | -10% | -10% | 0% | 7.3µM* | -29% | -2 | 1% | -26% | 5.2µM*
CCCc1sc(N/N=C/c2ccccn2)nc1-c1ccc(Br)cc1 | -28% | 4% | 0% | 2.9µM* | ? | -1 | -29% | -29% | 5.8µM*
CCCOc1ccccc1NC(=O)CCc1c(C)c2ccc(OC)cc2oc1=O | 33% | . | . | . | . | 3 | . | . | .
CN(C)S(=O)(=O)c1ccc(NC(=O)CCc2ncc(-c3ccc(F)cc3F)o2)cc1 | ? | . | . | . | . | 7 | . | . | .
CC(=O)c1c(C)[nH]c(C(=O)OCC(=O)Nc2ccc(Cl)c(S(=O)(=O)N(C)C)c2)c1C | 0% | -8% | 5% | 9.2µM* | -21% | -2 | -2% | -15% | 9.2µM*
COc1ccc([C@@]23Oc4cc(OC)cc(OC)c4[C@]2(O)[C@H](O)[C@H](C(=O)N(C)C)[C@H]3c2ccccc2)cc1 | 16% | . | -2% | 0.021µM* | ? | -3 | 2% | ? | 0.015µM*
CCCCOc1cc(C(=O)NCCN(CC)CC)c2ccccc2n1 | ? | -8% | 4% | 9.2µM*! | -6% | -1 | -1% | -2% | 6.5µM*
COC(=O)[C@@H]1Cc2c([nH]c3ccccc23)[C@H]2C[C@H](NCCN3CCOCC3)C[C@@H](c3ccc(F)cc3)N21 | 6% | . | . | . | . | . | . | . | .
COc1ccc(C(=O)Oc2cc(N)n(S(=O)(=O)c3ccc(C)cc3)n2)cc1 | -21% | 13% | 0% | 7.3µM* | 3% | -6 | 3% | -9% | 2.1µM*
